Many of the other results were omitted from the sample, so hits are more common in it than they were.
Pf Dd2 inh = qHTS Primary assay for Inhibitors of Plasmodium falciparum Dd2 growth in vitro. P. falciparum Dd2 growth, SYBR Green, 72 h. Potency, µM (top dose mostly 28.9 µM), inactives show at the highest dose activity, negative = inhibition, actives largely listed as inhibitors. actives 4.3% (n = 120,000). AID 1347417, 2020; active means well fitted inhibition curve with a large enough effect;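 further: plate controls were DMSO vehicle for no effect and reference drug for full effect; nearly all actives have a fitted effect of over 65% in size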
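Infected erythrocytes (Dd2, 0.3% parasitemia, 2.5% hematocrit final) are added to compound in RPMI-1640/Albumax II medium, grown 72 h at 37C in low oxygen, then lysed with saponin/Triton-X containing SYBR Green and read by fluorescence.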
The depositor's hits bear a star; i = inactive; [ ] = another dose, or the depositor's remark. Potency means the concentration at half of the fitted maximal effect.

SMILES	Pf Dd2 inh
Cc1ccc(NC(=O)C2CC(=O)N(c3n[nH]c4cccc(F)c34)C2)cc1 (configuration not stated)	8.0%
CC(=O)NCCCC(=O)N1CCC2(CC1)CN(C(=O)NC(C)C)Cc1ccccc1O2	10.2%
CN1CCN(Cc2c(O)ccc3cc(-c4ccc(Cl)cc4)c(=O)oc23)CC1	5.01µM*
O=C(Cc1ccc(N(Cc2ccc(F)cc2)C(=O)c2ccco2)cc1)NCc1ccc(F)cc1	-19.1%
CC1CCN(CCNC(=O)c2ccc(Cn3c(SCc4ccccc4)nc4cccnc43)cc2)CC1	10µM*
CN(C)C[C@@H]1CN(c2ncccn2)C[C@H]1NS(=O)(=O)c1cccnc1	i
COc1ccc(NC(=O)CCSc2nc(-c3ccco3)cc(C(F)(F)F)n2)cc1	i
COc1cccc(CNC(=O)c2cc3c(s2)-c2ccccc2OC3)c1	17.5%
COc1ccccc1OCC(=O)N1CC[C@@](O)(C2CCOCC2)[C@H](C)C1	5.3%
COc1cccc(N2C(=O)NC(=NC3CCCCC3)C23CCN(C(=O)OCc2ccccc2)C3)c1 (configuration not stated)	i
Cc1ccc(C(=O)N[C@H]2CO[C@H]3[C@@H]2OC[C@H]3OC(=O)Nc2ccc(C(C)C)cc2)cc1	-14.1%[44.1 µM]
Cc1ccc(-n2nc(C(=O)N3CCN(c4cc(Cl)ccc4C)CC3)c3c4ccccc4n(C)c3c2=O)cc1	6.1%
CCOc1ccc(N2C(=O)N(Cc3ccc(C)cc3C)c3ccccc3S2(=O)=O)cc1	10µM*
Cc1nc(N2CCCCC2)n(CC(=O)Nc2cccc(F)c2)c(=O)c1C	3.98µM*
COC(=O)c1ccc2nc(C[C@@H]3C[C@@H](C(C)C)[C@H](CNC(=O)COCC(=O)O)C=C3C)[nH]c2c1	-14.3%
CNC(=O)c1c(NC(=O)c2ccc(S(=O)(=O)N3CCCCC3C)cc2)sc2c1CCC2 (configuration not stated)	i
COC(=O)c1cc2sccc2n1Cc1ccc(F)cc1	i
COc1cccc(CSc2nc3cc(C(=O)NC4CCCC4)ccc3c(=O)n2Cc2ccccc2)c1	2.8%
CCCc1nnc(NC(=O)CSc2nnc3c4ccccc4n(CC)c3n2)s1	-22.2%
Cc1cc(C)nc(-n2nc(C)c3c2N(Cc2ccccc2C)C(=O)CC3c2ccc(Cl)cc2)n1 (configuration not stated)	8.91µM*
Cc1ccccc1CCC1CCCN(C(=O)CCN2CCCC2=O)C1 (configuration not stated)	0.6%
CCn1cc(C(=O)N2CCN(c3ccc(C)cc3)C(C)C2)c(=O)c2cc(S(=O)(=O)N3CCCC3)ccc21 (configuration not stated)	19.8%
COCCNC(=O)C1COC2(CCN(C(=O)c3ccc(F)cc3)CC2)N1C(=O)c1ccccc1 (configuration not stated)	11.2%
COCCN1C(=O)c2ccccc2C(C(=O)NCC(C)C)C12CCCC2 (configuration not stated)	0.5%
CC(C)N1C(=O)CO[C@H](c2ccc(NC(=O)c3cnccn3)cc2)[C@H]1CO	-17.5%[44.1 µM]
SMILES	Pf Dd2 inh
COc1ccc(-c2cc([C@H]3CN4CC[C@H]3C[C@@H]4CNC(=O)N3CCOCC3)nc(C)n2)cc1OC	-2.7%
CCc1ccc2oc(C(=O)Nc3nc(-c4ccccc4)ns3)c(C)c2c1	31.3%
O=C1CC2(CCN(CC3CC3)CC2)Oc2ccccc2N1	-14.1%[44.1 µM]
CCn1c(CO)nnc1C1CC(NC(=O)c2nnc3nc(C)ccn23)C1 (configuration not stated)	-6.6%
c1cncc(-c2ccnc(NCCc3csc(-c4ccncc4)n3)n2)c1	-6.7%
CCN1CC(C(=O)NCc2cccc(OCc3ccccc3)c2)CC1=O (configuration not stated)	12.2%
CCOc1ccccc1C(=O)N[C@@H]1CN(Cc2ccncc2)C[C@H]1CN(C)C	5.01µM*
C=CCN(C)C(=O)C[C@@H]1c2nc(NC(=O)c3cccc(F)c3)sc2C[C@@H]2[C@](C)(CO)[C@H](O)CC[C@]21C	-2.0%
Fc1ccc(C2Cn3nnc(-c4nc(-c5cccc(Cl)c5)no4)c3CO2)cc1 (configuration not stated)	8.0%
CN1CCC(OC2CCN(C(=O)c3ccc(Br)o3)CC2)CC1	121.9%
CCCNC(=O)C1COC2(CCC(C)CC2)N1C(=O)c1ccccc1Cl (configuration not stated)	-18.6%
c1cncc(CN2CCC(Oc3nccnc3N3CCc4ccccc43)C2)c1 (configuration not stated)	3.55µM*
O=C(NC1CCN(c2nnc3ccccn23)CC1)c1ccc(Cl)s1	-16.1%
CC(C)(C)c1ccc(-c2cn(C[C@H]3CC4CCN3C[C@@H]4C(=O)NCc3ccccc3)nn2)cc1 (some centres not stated)	i
CCSCCNc1nc(COC)nc2c1cnn2C	25.4%
COc1ccc(-c2noc(-c3cccn3CC(=O)Nc3cc(F)ccc3Cl)n2)cc1F	-10.5%
COc1ccc(N(Cc2cccs2)C(=O)c2ccc(OC)c(Cl)c2)cc1	3.4%
CCOc1ccc(-n2c(=O)c3c4c(sc3n(Cc3cc(=O)n5cc(Cl)ccc5n3)c2=O)CCC4)cc1	1.1%
O=C1CO[C@H]2CN(C3CCOCC3)C[C@H]2N1Cc1ccccn1	13.9%[44.1 µM]
O=C1c2[nH]nc(-c3ccc(F)cc3)c2C(c2ccccc2F)N1c1ccccc1 (configuration not stated)	-28.2%
Cc1ccc(NC(=O)Nc2nnc(N(C)Cc3ccccc3)s2)c(C)c1	-23.3%
Cn1ncc2c(C(=O)NC3CC3)cc(-c3cccc(C(F)(F)F)c3)nc21	-21.8%
Cc1nc(C(C)C)sc1CNC(=O)C1CCC(=O)N(C2CCCC2)C1 (configuration not stated)	-7.7%
O=C(Cc1ccsc1)N1CC(Oc2ccccc2-c2nc(-c3ccccc3)no2)C1	12.6µM*
CN(C)CCNC(=O)c1ccc(-c2nn(C)c(=O)c3ccccc23)cc1	-27.3%
SMILES	Pf Dd2 inh
COCCN1C(=O)CSC12CCN(C(=O)NCc1ccccc1)CC2	6.6%
CC(C)c1nc2c(c(-c3ccc(O)cc3)n1)CN(C(=O)c1ccc(Cl)nc1)CC2	i
Cc1nnc(-c2cc(-c3cccc([S+](C)(=O)[O-])c3)ccn2)n1CCc1ccccc1	i
CCn1nc(C)c(C(=O)N[C@H]2CCOC[C@H]2C2CCOCC2)c1C	-3.9%
COc1cc2ncc(C(=O)c3ccc(C)cc3)c(N3CCCCC3)c2cc1OC	-12.1%
Cc1cnc(CC2CCCN(C(=O)Cc3ccccc3)C2)n1C(C)C (configuration not stated)	4.47µM*
COc1ccc2c(CNCCc3ccco3)c(C(=O)O)n(Cc3ccccc3)c2c1	-12.2%
CCn1c(=N)n(CCOc2ccc(Br)cc2)c2ccccc21	5.01µM*
CCOc1ccc2c(n1)CCN(C(=O)Cc1c(C)noc1C)C2	i
Cc1cc(C)cc(NC(=O)CSc2nc3c([nH]c4ccccc43)c(=O)n2-c2ccc(F)cc2)c1	10µM*
COc1cccc(CNC(=O)CCC2CCN(S(=O)(=O)c3ccc(C)cc3)CC2)c1	-23.7%
CCc1noc(-c2cn(C3CCCN(C(=O)c4ccc(C)s4)C3)nn2)n1 (configuration not stated)	-17.1%
Cc1ccc(NC(=O)N2CCC(CCN)CC2)cc1	-10.3%
c1ccc(CN2CCC[C@H]2c2nc(-c3ccnc(N4CCOCC4)c3)no2)nc1	7.08µM*
COc1ccc(-n2nc(C(=O)N(C)c3cc(C)ccc3C)c3c4ccccc4n(C)c3c2=O)cc1Cl	21.5%
COc1ccc(N2CCN(C(=O)CCS(=O)(=O)c3cc(Br)cc4c3N(C(=O)C3CC3)CC4)CC2)cc1	5.01µM*
COc1cccc(OC)c1CN1CC[C@@H]2CN(S(C)(=O)=O)[C@@H]2C1	i
Cc1nn(C(C)C)c(C)c1CN1CC[C@@H](c2ccc3c(c2)OCO3)[C@H](O)C1	-25.7%
